Here are results for 13 compounds from PubChem BioAssay (NCI).

Molecules are shown by their SMILES. About 83,000 compounds went through this panel and 20% of them were active in at least one assay; those are over-represented in the sample as a whole.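 Treatment: one concentration, 48 hours, 96-well format. Scoring: percent growth, with anything below 10 considered active.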 Unmarked numbers belong to inactive results. Activity calls are given as the source filed them.

Among the test systems are NCI-H23 lung; NCI-H226 lung; NCI-H322M lung; HOP-62 NSCLC; NCI-H460 lung; HOP-92 NSCLC; NCI-H522 lung; A549/ATCC NSCLC; 786-0 renal; COLO 205 colon.
Common to all, as to experiment: NCI-60 one-dose screen, 48 h (100 = growth as untreated, 0 = no growth, -100 = all killed)
Conditions in all cases: 10 µM unless noted

Consider `ClCCN(CCCl)c1ccc(/C=N/Nc2ncnc3nc[nH]c23)cc1`, for which the growth was 68.8% with NCI-H23 lung; 79% in the experiment on NCI-H226 lung; 97.7% with NCI-H322M lung; 82% in the experiment with HOP-62 NSCLC; 39.1% with NCI-H460 lung; 81.3% with HOP-92 NSCLC. For the same compound, the growth in the experiment with NCI-H522 lung was 61%; in the experiment with A549/ATCC NSCLC it was 87.7%; in the experiment with 786-0 renal it was 80.2%; in the experiment with COLO 205 colon, 90.5%.
For `CCOc1ccccc1C(=O)OCC(Cl)(Cl)Cl`, the growth in the experiment with NCI-H23 lung is 102%; in the experiment with NCI-H226 lung, 101%; in the experiment on NCI-H322M lung, 102%; in the experiment with HOP-62 NSCLC it was 99.9%; with NCI-H460 lung it was 107%; in the experiment with HOP-92 NSCLC it was 113%. The growth in the experiment on NCI-H522 lung was 105%; with A549/ATCC NSCLC it was 106%; in the experiment on 786-0 renal, 99.6%; in the experiment with COLO 205 colon, 102%.
`CC(C)(C)C(=O)OCOP(=O)(NCc1ccccc1)C1CCCN(O)C1=O` (stereo not given): the growth in the experiment with NCI-H23 lung is 49.1%; in the experiment on NCI-H226 lung it was 32.4%; in the experiment with NCI-H322M lung it was 27.8%; in the experiment on HOP-62 NSCLC, 23.4%; in the experiment with NCI-H460 lung it was 7.07% (active); with HOP-92 NSCLC it was 34%. Further, the growth was 8.18% (active) in the experiment on NCI-H522 lung, 29.9% with A549/ATCC NSCLC, 23.9% in the experiment with 786-0 renal and 45.7% in the experiment with COLO 205 colon.
For the compound `CC(=O)OCc1cc[c]([Hg][Cl])o1`, the growth is 58.8% in the experiment with NCI-H23 lung; 81.5% in the experiment on NCI-H226 lung; 98.7% with NCI-H322M lung; 91.4% in the experiment on HOP-62 NSCLC; 84.9% in the experiment on NCI-H460 lung; 53.8% with HOP-92 NSCLC. Also, the growth with NCI-H522 lung is -53.6% (active); with A549/ATCC NSCLC, 73.9%; in the experiment with 786-0 renal, 24.5%; in the experiment on COLO 205 colon, -1.94% (active).
As for `N/C(=N\N=C\c1ccc(-c2ccccc2)cc1)N[N+](=O)[O-]`, the growth was 41% in the experiment on NCI-H23 lung; 73.6% with NCI-H226 lung; 52.7% with NCI-H322M lung; 38.2% with HOP-62 NSCLC; 16.4% with NCI-H460 lung; 51.6% in the experiment on HOP-92 NSCLC. Besides, the growth is 18.2% in the experiment on NCI-H522 lung, 38.4% with A549/ATCC NSCLC, 40.6% in the experiment on 786-0 renal and 24.9% in the experiment on COLO 205 colon.
With `O=C1OCCC1Br` (stereo not given), the growth in the experiment with NCI-H23 lung is 103%; in the experiment on NCI-H226 lung, 103%; in the experiment on NCI-H322M lung, 97.7%; with HOP-62 NSCLC it was 105%; in the experiment on NCI-H460 lung it was 105%; in the experiment on HOP-92 NSCLC it was 85.6%. For the same compound, the growth was 83.9% with NCI-H522 lung, 99.8% with A549/ATCC NSCLC, 106% with 786-0 renal and 120% in the experiment on COLO 205 colon.
For `COC(=O)[C@H](Cc1c[nH]c2ccccc12)NC(=O)[C@@H](OC)[C@@H]1Cc2cc3cc(OC4CC(OC5CC(O)C(O)C(C)O5)C(O)C(C)O4)c(C)c(O)c3c(O)c2C(=O)[C@H]1OC1CC(OC2CC(OC3CC(C)(O)C(O)C(C)O3)C(O)C(C)O2)C(O)C(C)O1` (stereo not given in full), the growth with NCI-H23 lung is -20.3% (active); with NCI-H226 lung, -38.6% (active); in the experiment on NCI-H322M lung, 6.45% (active); in the experiment on HOP-62 NSCLC, 9.74% (active); in the experiment on NCI-H460 lung it was 6.58% (active); in the experiment with HOP-92 NSCLC, -13.9% (active). The growth was -28.2% (active) with NCI-H522 lung, 12.7% with A549/ATCC NSCLC, 1.54% (active) with 786-0 renal and -39.5% (active) with COLO 205 colon.
For `[Cl][Hg][c]1cc(Br)cc(Br)c1`, the growth with NCI-H23 lung was 61.8%; in the experiment on NCI-H226 lung, 99.9%; in the experiment on NCI-H322M lung, 80%; in the experiment on HOP-62 NSCLC, 31.7%; in the experiment with NCI-H460 lung, 32.2%; in the experiment on HOP-92 NSCLC, 11.2%. The growth in the experiment with NCI-H522 lung is -30.4% (active); with A549/ATCC NSCLC, 68%; in the experiment on 786-0 renal it was 26.3%; in the experiment with COLO 205 colon, 91%.
Consider `O=[N+]([O-])/C=C\c1ccc(Cl)c(Cl)c1`, for which the growth in the experiment on NCI-H23 lung is 77%; with NCI-H226 lung, 73.8%; in the experiment with NCI-H322M lung it was 105%; in the experiment with HOP-62 NSCLC, 95.6%; with NCI-H460 lung, 67.2%; in the experiment on HOP-92 NSCLC it was 59.2%. The growth in the experiment with NCI-H522 lung was 74%; in the experiment with A549/ATCC NSCLC, 57.5%; in the experiment on 786-0 renal, 74%; with COLO 205 colon, 41.1%.
For `Fc1ccc2c(c1)c(-c1nc(-c3c[nH]c4ncccc34)cs1)cn2CCCCN1CCCCC1`, the growth was -75.9% (active) in the experiment on NCI-H23 lung; -7.3% (active) in the experiment on NCI-H226 lung; -47.9% (active) in the experiment on NCI-H322M lung; -89.5% (active) with HOP-62 NSCLC; -80% (active) in the experiment on NCI-H460 lung; -52.8% (active) in the experiment on HOP-92 NSCLC. Also, the growth in the experiment on NCI-H522 lung is -87.2% (active); in the experiment on A549/ATCC NSCLC it was -87.7% (active); with 786-0 renal, -93.7% (active); with COLO 205 colon, -89.6% (active).
As for `COc1cc(/C=C/[N+](=O)[O-])cc(OC)c1`, the growth in the experiment on NCI-H23 lung was -47.3% (active); in the experiment with NCI-H226 lung it was -31.2% (active); in the experiment on NCI-H322M lung, 84.6%; with HOP-62 NSCLC it was 35.9%; in the experiment on NCI-H460 lung it was 40.6%; with HOP-92 NSCLC, 28.9%. Besides, the growth in the experiment with NCI-H522 lung was -40.1% (active); in the experiment on A549/ATCC NSCLC it was 28.6%; in the experiment with 786-0 renal, -45.3% (active); in the experiment with COLO 205 colon it was -49.4% (active).
Consider `CCOC(=O)[C@@H](C)C[C@H](Cc1ccccc1)NC(=O)c1csc([C@@H](C[C@H](C(C)C)N(C)C(=O)[C@H](CCC(C)C)NC(=O)[C@H]2CCCCN2C)OC(C)=O)n1`, for which the growth in the experiment on NCI-H23 lung is 25.3%; with NCI-H226 lung it was 27.7%; with NCI-H322M lung, 28.2%; in the experiment with HOP-62 NSCLC it was 13.8%; with NCI-H460 lung, 5.8% (active); in the experiment with HOP-92 NSCLC it was -1.79% (active). For the same compound, the growth in the experiment with NCI-H522 lung was -27% (active); in the experiment on A549/ATCC NSCLC, 8.64% (active); in the experiment on 786-0 renal, 3.93% (active); with COLO 205 colon it was -75.2% (active).
On to `O=[N+]([O-])c1ccc(OP(=O)(CCl)N(CCCl)CCCl)cc1` (stereo not given), for which the growth is 108% in the experiment on NCI-H23 lung; 98.9% in the experiment on NCI-H226 lung; 103% in the experiment with NCI-H322M lung; 93.5% in the experiment on HOP-62 NSCLC; 105% in the experiment on NCI-H460 lung; 114% with HOP-92 NSCLC. Besides, the growth is 74.8% in the experiment on NCI-H522 lung, 102% in the experiment on A549/ATCC NSCLC, 97.9% in the experiment on 786-0 renal and 112% in the experiment on COLO 205 colon.
